Source: PubChem BioAssay (NCATS)
Values joined by “and” are separate entries in the source; they are usually repeats but may differ in a detail not shown here. Equal entries are not always repeated. Records with an inconclusive call do not appear. Active and inactive are the calls of the source. The call rests on the fitted dose curve; in most records, active means well fitted inhibition curve with a large enough effect in the repeat runs; inconclusive means weak or mixed curves; inactive means flat fitted curve, though single readings scatter.

target: Cytochrome P450 2D6 (Homo sapiens) (UniProt P10635); assay: Cytochrome P450 family 2 subfamily D member 6 (CYP2D6) small molecule antagonists: luciferase biochemical (cell-free) qHTS assay (AID 1645840); conditions: P450-Glo CYP2D6 enzyme, luciferin luminescence, 1 h; series mostly up to 57.4 µM; activity change, negative = inhibition: at the top concentration; further: nearly all actives have a fitted effect of over 55% in size
Experimental: National Center for Advancing Translational Sciences [NCATS] Assay Overview: Cytochrome P450 (CYP) enzymes are membrane-bound hemeproteins that play a key role in metabolism of drugs and xenobiotics. Assaying the effect of chemicals on CYP isozymes is useful to minimize the adverse drug reactions and toxicities in drug development process. Chemical compounds were tested for their effect on CYP enzyme activities by using P450-Glo (TM) screening systems (Promega Corporation, Madison, WI). These systems provide a luminescent method containing proluciferin substrates and are converted to luciferin products by CYP isozymes. The luciferin products formed are detected with a luciferin detection reagent, and the amount of light produced is proportional to CYP activity. P450-Glo (TM) CYP2D6 screening system (Catalog. No. V9890) was used to detect the compounds that interfere in CYP2D6 activity.
Assay Protocol Summary: Two ul of enzyme-substrate mix was dispensed into medium binding white/solid 1536-well plates (Greiner Bio-One North America Inc., Monroe, NC) using a Flying Reagent Dispenser (FRD, Aurora Discovery, San Diego, CA). […] The assay plates were incubated at room temperature for 10 min. Then 2 ul of NADPH regeneration solution was added to each well of the assay plates using an FRD and incubated at room temperature for 1 h. The reaction was stopped by adding 4 ul of detection reagent using an FRD and after 20 min incubation at room temperature, the luminescence signal was measured using a ViewLux plate reader (Perkin Elmer, Shelton, CT). Data were expressed as relative luminescence units.
On the % scale 0 is the no-effect control and ±100 the full control effect; potency means the concentration at half of the fitted maximal effect.

Chain of Cytochrome P450 2D6 (Homo sapiens) (P10635 whole entry, looked up): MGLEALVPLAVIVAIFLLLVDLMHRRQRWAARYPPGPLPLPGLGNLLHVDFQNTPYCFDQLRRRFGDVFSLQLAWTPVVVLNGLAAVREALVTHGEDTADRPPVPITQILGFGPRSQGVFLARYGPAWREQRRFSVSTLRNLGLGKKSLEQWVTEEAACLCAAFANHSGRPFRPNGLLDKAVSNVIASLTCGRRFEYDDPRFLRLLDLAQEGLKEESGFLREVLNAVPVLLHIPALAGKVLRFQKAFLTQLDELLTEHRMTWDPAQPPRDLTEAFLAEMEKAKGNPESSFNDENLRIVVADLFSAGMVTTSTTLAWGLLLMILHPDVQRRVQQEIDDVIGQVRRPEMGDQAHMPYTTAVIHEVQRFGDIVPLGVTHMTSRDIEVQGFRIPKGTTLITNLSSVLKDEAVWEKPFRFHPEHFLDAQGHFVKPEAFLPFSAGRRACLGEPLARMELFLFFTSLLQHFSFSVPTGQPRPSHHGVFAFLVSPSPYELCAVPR

Question: For COc1cc(NS(=O)(=O)c2ccc(N)cc2)nc(OC)n1, which “activity change, negative = inhibition” value is on record?
Answer: The value was -17.9% (inactive).

Question: Cc1cccc(Nc2ccncc2S(=O)(=O)NC(=O)NC(C)C)c1 was tested. Which “activity change, negative = inhibition” value did it give?
Answer: Its value is 1.83% (inactive).

Question: With O=NN(CCCl)C(=O)NC1CCCCC1 as the compound, how does the “activity change, negative = inhibition” value read?
Answer: The value was 18.8% (inactive).

Question: For COc1nc(N)nc2c1ncn2[C@@H]1O[C@H](CO)[C@@H](O)[C@@H]1O, which Potency is on record?
Answer: Its Potency is “inactive”.

Question: How did the “activity change, negative = inhibition” value turn out when CCOCC(O)COc1ccc(NC(=O)CC[S+](C)C)cc1 (stereo not given) was run?
Answer: Its value is 10% (inactive).

Question: Which “activity change, negative = inhibition” value does the source give for O=P(O)(O)C(O)(Cc1cccnc1)P(=O)(O)O here?
Answer: Its value is 8.97% (inactive).

Question: With O=C(O)CSCC(=O)NC1CCSC1=O (stereo not given) as the compound, how does the “activity change, negative = inhibition” value read?
Answer: Its value is 4.58% (inactive).

Question: How did the “activity change, negative = inhibition” value turn out when NC(=O)N1c2ccccc2CC(=O)c2ccccc21 was run?
Answer: Its value is -1.57% (inactive).

Question: How did the “activity change, negative = inhibition” value turn out when CN(C)CCc1c[nH]c2ccc(C[C@H]3COC(=O)N3)cc12 was run?
Answer: Its value is -11.1% (inactive).

Question: How did the “activity change, negative = inhibition” value turn out when Cc1ccnc2c1NC(=O)c1cccnc1N2C1CC1 was run?
Answer: The value was 5.34% (inactive).

Question: With CC(=O)CC(c1ccccc1)c1c(O)c2ccccc2oc1=O (stereo not given) as the compound, how does the “activity change, negative = inhibition” value read?
Answer: Its value is -24.1% (inactive).

Question: For Nc1nc(=S)c2[nH]cnc2[nH]1, which “activity change, negative = inhibition” value is on record?
Answer: Its value is 14.1% (inactive).

Question: For N=C(N)c1ccc(OCCCCCOc2ccc(C(=N)N)cc2)cc1, which “activity change, negative = inhibition” value is on record?
Answer: The value was -15.5% (inactive).

Question: Which Potency does the source give for CCCOc1ccc(C(=O)OCCN(CC)CC)cc1N here?
Answer: The Potency was 6.17 µM (active) and 6.74 µM (active).

Question: How did the “activity change, negative = inhibition” value turn out when COCCCOc1cc(C[C@@H](C[C@H](N)[C@@H](O)C[C@H](C(=O)NCC(C)(C)C(N)=O)C(C)C)C(C)C)ccc1OC was run?
Answer: The value was 8.04% (inactive).

Question: With O=C(O)c1cccnc1 as the compound, how does the “activity change, negative = inhibition” value read?
Answer: Its value is 20.5% (inactive).

Question: For NC(=O)c1cccnc1, which “activity change, negative = inhibition” value is on record?
Answer: Its value is 8.39% (inactive).

Question: With COC(=O)Nc1nc2ccc(S(=O)c3ccccc3)cc2[nH]1 (stereo not given) as the compound, how does the Potency read?
Answer: The Potency was 12.3 µM (active).

Question: For COc1cc([C@@H]2c3cc4c(cc3[C@H](O)[C@H]3COC(=O)[C@H]23)OCO4)cc(OC)c1OC, which “activity change, negative = inhibition” value is on record?
Answer: The value was -21.4% (inactive).

Question: How did the “activity change, negative = inhibition” value turn out when O=C(O)c1ccc(-n2nc(-c3ccccc3O)nc2-c2ccccc2O)cc1 was run?
Answer: The value was 9.53% (inactive).

Question: How did the Potency turn out when NC(N)=NC(N)=NCCc1ccccc1 was run?
Answer: Its Potency is 6.17 µM (active).

Question: For CNS(=O)(=O)Cc1ccc2[nH]cc(CCN(C)C)c2c1, which “activity change, negative = inhibition” value is on record?
Answer: The value was -25.1% (inactive).

Question: Which Potency does the source give for S=P(N1CC1)(N1CC1)N1CC1 here?
Answer: Its Potency is 53 µM (active).

Question: CCCCOc1ccc(CC(=O)NO)cc1 was tested. Which Potency did it give?
Answer: The Potency was 12.3 µM (active).

Question: Which “activity change, negative = inhibition” value does the source give for O=c1oc2c(O)c(O)cc3c(=O)oc4c(O)c(O)cc1c4c23 here?
Answer: Its value is 10.4% [at 23.9 µM] (inactive).

Question: With O=S(=O)(O)CCS as the compound, how does the “activity change, negative = inhibition” value read?
Answer: Its value is 4.09% (inactive).

Question: With CC1(C)[C@H](C(=O)O)N2C(=O)C[C@H]2S1(=O)=O as the compound, how does the “activity change, negative = inhibition” value read?
Answer: Its value is 8.41% (inactive).

Question: For CC(C)OC(=O)OCOP(=O)(CO[C@H](C)Cn1cnc2c(N)ncnc21)OCOC(=O)OC(C)C, which “activity change, negative = inhibition” value is on record?
Answer: Its value is 2.25% (inactive).

Question: For NS(=O)(=O)c1cc2c(cc1Cl)NC(C(Cl)Cl)NS2(=O)=O (stereo not given), which “activity change, negative = inhibition” value is on record?
Answer: The value was 5.08% (inactive).

Question: With CCCCc1oc2ccc(NS(C)(=O)=O)cc2c1C(=O)c1ccc(OCCCN(CCCC)CCCC)cc1 as the compound, how does the Potency read?
Answer: Its Potency is 2.75 µM (active) and 3.38 µM (active).

Question: How did the Potency turn out when COc1cc(NCc2ccc3nc(N)nc(N)c3c2C)cc(OC)c1OC was run?
Answer: Its Potency is 6.92 µM (active).

Question: How did the Potency turn out when CCC(=O)O[C@]1(C(=O)CCl)[C@@H](C)C[C@H]2[C@@H]3CCC4=CC(=O)C=C[C@]4(C)[C@@]3(F)[C@@H](O)C[C@@]21C was run?
Answer: Its Potency is 11 µM (active).

Question: How did the Potency turn out when CCN(CC)CCn1c(=O)c(Cc2ccc(OC)cc2)nc2ccccc21 was run?
Answer: The Potency was 7.56 µM (active).

Question: For CO[C@@H]1[C@@H](OC(N)=O)[C@@H](O)[C@H](Oc2ccc3c(O)c(NC(=O)c4ccc(O)c(CC=C(C)C)c4)c(=O)oc3c2C)OC1(C)C, which “activity change, negative = inhibition” value is on record?
Answer: The value was -6.39% (inactive).

Question: How did the “activity change, negative = inhibition” value turn out when COc1cnc(NS(=O)(=O)c2ccc(N)cc2)nc1 was run?
Answer: Its value is 2.58% (inactive).

Question: Which “activity change, negative = inhibition” value does the source give for COc1ccccc1OCC(O)COC(N)=O (stereo not given) here?
Answer: The value was 6.61% (inactive).

Question: How did the Potency turn out when CCOc1cc(N)c(Cl)cc1C(=O)NCC1CN(Cc2ccc(F)cc2)CCO1 (stereo not given) was run?
Answer: The Potency was 15.5 µM (active).

Question: How did the “activity change, negative = inhibition” value turn out when CN1CCN(c2c(F)cc3c(=O)c(C(=O)O)cn4c3c2OCN4C)CC1 was run?
Answer: Its value is 6.6% [at 23.9 µM] (inactive).

Question: For Cc1oc(=O)oc1CN1CCN(c2cc3c(cc2F)c(=O)c(C(=O)O)c2n3C(C)S2)CC1 (stereo not given), which “activity change, negative = inhibition” value is on record?
Answer: Its value is 6.26% (inactive).

Question: C[C@@H](CN1CC(=O)NC(=O)C1)N1CC(=O)NC(=O)C1 was tested. Which “activity change, negative = inhibition” value did it give?
Answer: Its value is -1.86% (inactive).
